The results in this text go back to PMC7862700, “An all-to-all approach to the identification of sequence-specific readers for epigenetic DNA modifications on cytosine”.

Holding throughout (assay): DAPPL (digital affinity profiling via proximity ligation, sequencing); 10 mM Tris-HCl pH 7.5, 50 mM NaCl, 1 mM DTT, 4% glycerol, room temperature, 30 min; GST-TFs on glutathione beads, 16-mer random dsDNA library, 0.1% formaldehyde crosslink after washing; high values mean tight binding
What all share (conditions): protein: recombinant; tags: N-terminal GST; dsDNA, one strand shown

For one test, the target named is T1, FLI1 (Homo sapiens, UniProt Q01543 1-452).
T1 sequence: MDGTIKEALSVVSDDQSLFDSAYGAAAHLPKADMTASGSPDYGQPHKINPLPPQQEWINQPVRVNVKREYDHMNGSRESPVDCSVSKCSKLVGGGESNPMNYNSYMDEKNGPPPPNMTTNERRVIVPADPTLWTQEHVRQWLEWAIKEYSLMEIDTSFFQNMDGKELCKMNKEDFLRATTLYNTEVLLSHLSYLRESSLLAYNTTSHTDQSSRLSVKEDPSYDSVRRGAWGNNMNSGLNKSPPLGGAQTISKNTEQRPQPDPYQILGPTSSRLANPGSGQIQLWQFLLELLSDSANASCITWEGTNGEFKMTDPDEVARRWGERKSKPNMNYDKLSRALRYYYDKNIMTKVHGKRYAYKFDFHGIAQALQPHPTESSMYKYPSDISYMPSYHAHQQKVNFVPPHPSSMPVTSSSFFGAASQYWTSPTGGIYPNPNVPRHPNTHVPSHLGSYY
In a few lines: (§1)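 Sequencing on an Illumina NextSeq500 followed washing, crosslinking with 0.1% formaldehyde, proximity ligation (BsaI/T4 ligase, 1 h, 37 °C) and PCR amplification of pools that had been incubated for 30 min at room temperature with 200 nmole of a random double-stranded 16-mer DNA library in Tris/NaCl/DTT/glycerol buffer. Each pool held DNA-barcoded human transcription factors, expressed in yeast as GST fusions and captured on glutathione beads, plus a tag-only sample. Binding signal is a hexamer's read frequency for a factor divided by its frequency in the tag-only sample.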

The target of the next test is T2, ELK1 (Homo sapiens, UniProt P19419 1-428).
T2 sequence: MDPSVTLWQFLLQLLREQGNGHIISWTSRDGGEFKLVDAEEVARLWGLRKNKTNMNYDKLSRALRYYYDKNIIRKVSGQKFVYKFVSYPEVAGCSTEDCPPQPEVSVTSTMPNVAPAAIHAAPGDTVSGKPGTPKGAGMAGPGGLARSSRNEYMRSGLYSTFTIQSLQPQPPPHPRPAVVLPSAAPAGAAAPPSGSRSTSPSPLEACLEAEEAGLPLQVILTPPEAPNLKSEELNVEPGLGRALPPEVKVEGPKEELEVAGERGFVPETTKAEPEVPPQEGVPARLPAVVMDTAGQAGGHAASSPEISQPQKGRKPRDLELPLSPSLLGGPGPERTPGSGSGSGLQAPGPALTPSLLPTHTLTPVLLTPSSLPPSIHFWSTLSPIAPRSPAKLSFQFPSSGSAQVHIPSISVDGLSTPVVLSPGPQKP
In a few lines: as §1

The target in the next test is T3, GABPA (Homo sapiens, UniProt Q06546 1-454).
T3 sequence: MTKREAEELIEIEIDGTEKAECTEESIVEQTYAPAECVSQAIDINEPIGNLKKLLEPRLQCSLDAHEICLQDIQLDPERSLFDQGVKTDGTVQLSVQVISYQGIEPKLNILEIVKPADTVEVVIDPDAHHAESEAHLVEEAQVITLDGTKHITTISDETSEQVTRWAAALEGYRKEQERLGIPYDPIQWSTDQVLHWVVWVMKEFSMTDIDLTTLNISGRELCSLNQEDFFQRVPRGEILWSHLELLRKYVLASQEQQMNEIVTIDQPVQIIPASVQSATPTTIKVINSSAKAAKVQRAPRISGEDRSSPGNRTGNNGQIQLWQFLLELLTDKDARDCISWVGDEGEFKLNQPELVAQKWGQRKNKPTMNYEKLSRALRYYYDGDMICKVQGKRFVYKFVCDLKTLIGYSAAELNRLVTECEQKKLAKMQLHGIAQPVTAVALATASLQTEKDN
In a few lines: as §1

The target in a further test is T4, ERG (Homo sapiens, UniProt P11308 1-479).
T4 sequence: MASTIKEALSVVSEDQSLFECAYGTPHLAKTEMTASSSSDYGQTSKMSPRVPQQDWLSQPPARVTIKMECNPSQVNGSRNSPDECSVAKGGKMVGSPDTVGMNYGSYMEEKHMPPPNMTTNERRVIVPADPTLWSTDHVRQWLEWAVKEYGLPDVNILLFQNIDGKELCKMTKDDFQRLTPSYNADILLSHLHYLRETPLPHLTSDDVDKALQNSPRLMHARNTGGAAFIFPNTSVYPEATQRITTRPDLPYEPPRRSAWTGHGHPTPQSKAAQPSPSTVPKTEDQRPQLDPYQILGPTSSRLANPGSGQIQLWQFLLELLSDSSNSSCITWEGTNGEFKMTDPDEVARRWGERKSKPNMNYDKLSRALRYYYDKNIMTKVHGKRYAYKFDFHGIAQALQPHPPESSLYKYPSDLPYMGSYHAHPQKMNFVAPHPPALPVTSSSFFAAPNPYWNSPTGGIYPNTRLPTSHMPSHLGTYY
The method in brief:
as §1

The next test has as its target ELF1 (Homo sapiens, UniProt P32519 1-619). In a few lines: as §1
The next test deals with T5, EHF (Homo sapiens, UniProt Q9NZC4 1-300).
T5 sequence: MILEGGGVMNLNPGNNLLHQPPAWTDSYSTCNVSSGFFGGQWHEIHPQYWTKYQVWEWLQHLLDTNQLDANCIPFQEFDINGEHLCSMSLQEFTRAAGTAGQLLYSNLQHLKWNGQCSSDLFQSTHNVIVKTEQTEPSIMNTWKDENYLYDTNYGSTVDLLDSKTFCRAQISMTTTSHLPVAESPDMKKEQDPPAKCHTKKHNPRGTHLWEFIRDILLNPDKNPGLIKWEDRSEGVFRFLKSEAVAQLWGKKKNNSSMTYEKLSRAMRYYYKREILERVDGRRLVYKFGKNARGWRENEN
The method in brief:
as §1

In a further test the target is SPI1 (Homo sapiens, UniProt P17947 1-270). In a few lines: as §1
The target of the next test is SPIB (Homo sapiens, UniProt Q01892 1-262). The method in brief: as §1
In the next test the target is T6, FEV (Homo sapiens, UniProt Q99581 1-238).
T6 sequence: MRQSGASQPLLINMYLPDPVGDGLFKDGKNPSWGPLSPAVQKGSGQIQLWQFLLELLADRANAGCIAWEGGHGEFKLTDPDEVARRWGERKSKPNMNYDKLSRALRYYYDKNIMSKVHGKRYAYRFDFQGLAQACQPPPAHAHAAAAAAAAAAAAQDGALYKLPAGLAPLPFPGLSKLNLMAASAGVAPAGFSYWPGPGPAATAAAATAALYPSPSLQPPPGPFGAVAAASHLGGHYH
In a few lines: as §1

A further test has as its target ETV5 (Homo sapiens, UniProt P41161 1-510). In a few lines:
as §1

Another test has as its target T7, SPIC (Homo sapiens, UniProt Q8N5J4 1-248).
T7 sequence: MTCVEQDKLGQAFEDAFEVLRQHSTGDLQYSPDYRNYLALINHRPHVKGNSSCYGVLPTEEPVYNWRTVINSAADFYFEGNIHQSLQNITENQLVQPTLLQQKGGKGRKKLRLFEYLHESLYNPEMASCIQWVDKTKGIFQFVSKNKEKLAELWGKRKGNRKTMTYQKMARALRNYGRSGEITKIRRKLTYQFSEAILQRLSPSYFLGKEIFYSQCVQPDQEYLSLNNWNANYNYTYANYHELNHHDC
In a few lines:
as §1

A further test deals with ELF4 (Homo sapiens, UniProt Q99607 1-663). In a few lines: as §1
A further test concerns the target T8, ELK4 (Homo sapiens, UniProt P28324-2 1-405).
T8 sequence: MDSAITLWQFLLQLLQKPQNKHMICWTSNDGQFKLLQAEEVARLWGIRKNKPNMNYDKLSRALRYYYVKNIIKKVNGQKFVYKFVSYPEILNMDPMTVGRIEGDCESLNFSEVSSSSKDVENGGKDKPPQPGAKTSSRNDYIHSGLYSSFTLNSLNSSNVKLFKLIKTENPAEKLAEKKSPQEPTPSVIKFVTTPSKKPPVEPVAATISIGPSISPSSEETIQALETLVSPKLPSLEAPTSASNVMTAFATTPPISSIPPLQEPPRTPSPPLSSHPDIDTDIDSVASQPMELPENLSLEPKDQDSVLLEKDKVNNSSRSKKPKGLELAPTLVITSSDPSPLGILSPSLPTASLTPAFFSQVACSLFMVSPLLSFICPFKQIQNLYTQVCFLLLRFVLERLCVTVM
The method in brief:
as §1

The next test deals with T9, ETV2 (Homo sapiens, UniProt O00321 1-342).
T9 sequence: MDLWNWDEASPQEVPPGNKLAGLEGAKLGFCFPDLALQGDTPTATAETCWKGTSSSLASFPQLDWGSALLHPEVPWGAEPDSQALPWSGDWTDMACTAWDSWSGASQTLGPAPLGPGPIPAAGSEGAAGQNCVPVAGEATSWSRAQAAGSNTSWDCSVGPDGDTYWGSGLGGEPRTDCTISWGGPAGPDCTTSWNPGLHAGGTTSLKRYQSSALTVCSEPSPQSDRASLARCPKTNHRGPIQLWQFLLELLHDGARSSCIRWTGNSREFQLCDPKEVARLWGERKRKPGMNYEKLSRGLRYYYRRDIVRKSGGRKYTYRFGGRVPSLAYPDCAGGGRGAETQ
The method in brief:
as §1

The next test deals with T10, ELF3 (Homo sapiens, UniProt P78545 1-371).
T10 sequence: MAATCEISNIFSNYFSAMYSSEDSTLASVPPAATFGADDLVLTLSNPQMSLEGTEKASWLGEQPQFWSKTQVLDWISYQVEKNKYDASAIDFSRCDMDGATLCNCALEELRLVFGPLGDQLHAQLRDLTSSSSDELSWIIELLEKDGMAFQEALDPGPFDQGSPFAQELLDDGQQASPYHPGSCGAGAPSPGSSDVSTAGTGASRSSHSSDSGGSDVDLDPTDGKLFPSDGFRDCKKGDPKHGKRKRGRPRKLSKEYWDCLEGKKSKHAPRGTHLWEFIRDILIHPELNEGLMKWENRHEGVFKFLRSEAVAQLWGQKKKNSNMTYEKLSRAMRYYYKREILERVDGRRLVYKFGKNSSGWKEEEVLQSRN
The method in brief: as §1

Another test addresses ETV1 (Homo sapiens, UniProt P50549 1-477). The method in brief: as §1
A further test deals with T11, ELK3 (Homo sapiens, UniProt P41970 1-407).
T11 sequence: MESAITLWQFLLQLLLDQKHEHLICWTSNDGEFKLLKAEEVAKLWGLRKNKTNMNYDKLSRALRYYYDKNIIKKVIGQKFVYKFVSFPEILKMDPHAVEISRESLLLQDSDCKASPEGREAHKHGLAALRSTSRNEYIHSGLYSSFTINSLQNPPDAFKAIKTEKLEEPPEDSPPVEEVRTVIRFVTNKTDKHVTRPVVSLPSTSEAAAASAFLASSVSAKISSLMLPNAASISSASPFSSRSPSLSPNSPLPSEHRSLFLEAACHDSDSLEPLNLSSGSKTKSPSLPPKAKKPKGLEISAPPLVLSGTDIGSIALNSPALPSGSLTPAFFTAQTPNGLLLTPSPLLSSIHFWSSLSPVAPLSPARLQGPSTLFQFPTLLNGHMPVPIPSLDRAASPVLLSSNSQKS
The method in brief: as §1

ELF4, sequence (Q99607 whole entry): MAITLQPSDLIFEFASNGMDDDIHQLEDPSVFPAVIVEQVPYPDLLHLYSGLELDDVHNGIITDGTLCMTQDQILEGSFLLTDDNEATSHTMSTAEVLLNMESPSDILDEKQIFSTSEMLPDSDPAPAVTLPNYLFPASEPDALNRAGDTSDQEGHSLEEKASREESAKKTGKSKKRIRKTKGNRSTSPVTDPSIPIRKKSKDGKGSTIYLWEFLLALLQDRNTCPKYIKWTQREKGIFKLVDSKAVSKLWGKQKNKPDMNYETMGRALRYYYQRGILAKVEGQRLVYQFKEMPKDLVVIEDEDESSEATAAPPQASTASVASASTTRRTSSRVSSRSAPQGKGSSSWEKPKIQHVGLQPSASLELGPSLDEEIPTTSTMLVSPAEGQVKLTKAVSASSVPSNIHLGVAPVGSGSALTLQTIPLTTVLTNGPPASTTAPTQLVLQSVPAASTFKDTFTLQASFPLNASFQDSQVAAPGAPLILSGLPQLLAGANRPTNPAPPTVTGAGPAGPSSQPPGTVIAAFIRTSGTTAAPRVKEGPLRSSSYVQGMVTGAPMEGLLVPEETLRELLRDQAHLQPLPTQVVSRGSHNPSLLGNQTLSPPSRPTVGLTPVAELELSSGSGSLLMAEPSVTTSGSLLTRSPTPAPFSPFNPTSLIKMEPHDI
ETV1, sequence (P50549 whole entry): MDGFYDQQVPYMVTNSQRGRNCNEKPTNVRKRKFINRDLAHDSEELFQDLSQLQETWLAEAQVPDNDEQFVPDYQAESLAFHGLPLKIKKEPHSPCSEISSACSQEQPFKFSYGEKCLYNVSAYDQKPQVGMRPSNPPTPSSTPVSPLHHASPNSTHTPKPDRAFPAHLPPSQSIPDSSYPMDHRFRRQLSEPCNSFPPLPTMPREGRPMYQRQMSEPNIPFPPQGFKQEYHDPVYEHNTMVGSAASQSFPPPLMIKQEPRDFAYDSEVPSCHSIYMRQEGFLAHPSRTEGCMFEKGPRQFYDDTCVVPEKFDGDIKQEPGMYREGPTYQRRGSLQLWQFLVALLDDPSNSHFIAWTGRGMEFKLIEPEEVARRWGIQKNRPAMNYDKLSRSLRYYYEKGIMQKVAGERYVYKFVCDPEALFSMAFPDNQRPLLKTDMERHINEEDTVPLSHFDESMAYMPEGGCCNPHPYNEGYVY
SPIB, sequence (Q01892 whole entry): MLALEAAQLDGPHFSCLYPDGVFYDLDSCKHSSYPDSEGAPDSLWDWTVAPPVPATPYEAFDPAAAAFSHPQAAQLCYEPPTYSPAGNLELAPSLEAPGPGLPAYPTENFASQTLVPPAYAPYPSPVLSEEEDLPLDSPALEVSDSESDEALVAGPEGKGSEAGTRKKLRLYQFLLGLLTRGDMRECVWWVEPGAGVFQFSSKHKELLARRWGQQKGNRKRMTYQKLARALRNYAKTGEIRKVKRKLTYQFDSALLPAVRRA
ELF1, sequence (P32519 whole entry): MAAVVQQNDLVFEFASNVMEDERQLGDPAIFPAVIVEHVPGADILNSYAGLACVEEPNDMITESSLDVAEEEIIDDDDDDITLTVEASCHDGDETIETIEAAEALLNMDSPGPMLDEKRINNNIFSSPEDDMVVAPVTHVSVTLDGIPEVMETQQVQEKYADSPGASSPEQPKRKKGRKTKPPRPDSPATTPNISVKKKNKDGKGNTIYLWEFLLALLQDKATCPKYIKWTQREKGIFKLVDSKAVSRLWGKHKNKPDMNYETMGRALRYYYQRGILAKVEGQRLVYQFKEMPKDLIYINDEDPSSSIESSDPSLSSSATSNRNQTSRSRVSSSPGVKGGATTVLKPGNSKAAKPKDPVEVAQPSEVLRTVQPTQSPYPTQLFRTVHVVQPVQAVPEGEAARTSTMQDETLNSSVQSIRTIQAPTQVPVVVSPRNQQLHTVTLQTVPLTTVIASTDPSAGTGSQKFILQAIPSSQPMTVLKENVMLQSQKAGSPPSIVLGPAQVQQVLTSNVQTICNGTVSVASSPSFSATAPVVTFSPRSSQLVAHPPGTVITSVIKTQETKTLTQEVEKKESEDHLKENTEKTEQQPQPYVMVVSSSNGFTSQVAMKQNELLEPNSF
ETV5, sequence (P41161 whole entry): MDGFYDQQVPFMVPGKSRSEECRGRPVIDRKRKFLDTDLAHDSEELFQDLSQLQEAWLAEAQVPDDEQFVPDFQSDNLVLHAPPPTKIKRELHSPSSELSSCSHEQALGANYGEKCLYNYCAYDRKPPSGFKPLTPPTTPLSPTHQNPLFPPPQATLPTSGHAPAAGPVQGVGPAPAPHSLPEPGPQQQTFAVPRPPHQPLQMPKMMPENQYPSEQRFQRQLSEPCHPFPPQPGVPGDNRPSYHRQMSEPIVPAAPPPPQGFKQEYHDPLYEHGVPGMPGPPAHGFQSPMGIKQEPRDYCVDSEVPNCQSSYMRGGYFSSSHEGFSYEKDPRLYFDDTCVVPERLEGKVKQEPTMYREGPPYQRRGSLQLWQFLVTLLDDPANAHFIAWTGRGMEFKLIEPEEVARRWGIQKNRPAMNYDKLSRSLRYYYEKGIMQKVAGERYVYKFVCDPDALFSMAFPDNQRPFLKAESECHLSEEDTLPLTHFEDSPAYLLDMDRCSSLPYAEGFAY

Consider ACGCTG, for which the binding signal in the test with FLI1 was 1.14 fold enrichment (6-mer frequency, TF over GST control); with ELK1, 1.19 fold enrichment (6-mer frequency, TF over GST control); with GABPA, 1.23 fold enrichment (6-mer frequency, TF over GST control); with ERG it was 1.18 fold enrichment (6-mer frequency, TF over GST control); with ELF1 it was 1.19 fold enrichment (6-mer frequency, TF over GST control); with EHF, 1.23 fold enrichment (6-mer frequency, TF over GST control). Further, the binding signal with SPI1 was 1.11 fold enrichment (6-mer frequency, TF over GST control); with SPIB it was 1.05 fold enrichment (6-mer frequency, TF over GST control); with FEV, 1.09 fold enrichment (6-mer frequency, TF over GST control); with ETV5 it was 1.08 fold enrichment (6-mer frequency, TF over GST control); in the test with SPIC, 1.15 fold enrichment (6-mer frequency, TF over GST control); with ELF4, 1.17 fold enrichment (6-mer frequency, TF over GST control). The binding signal in the test with ELK4 is 1.21 fold enrichment (6-mer frequency, TF over GST control); with ETV2, 1.05 fold enrichment (6-mer frequency, TF over GST control); in the test with ELF3 it was 1.05 fold enrichment (6-mer frequency, TF over GST control); with ETV1, 1.12 fold enrichment (6-mer frequency, TF over GST control).

Turning to GGAAAC, the binding signal is 1.2 fold enrichment (6-mer frequency, TF over GST control) in the test with FLI1; 1.35 fold enrichment (6-mer frequency, TF over GST control) in the test with ELK1; 1.25 fold enrichment (6-mer frequency, TF over GST control) in the test with GABPA; 1.57 fold enrichment (6-mer frequency, TF over GST control) in the test with ERG; 1.22 fold enrichment (6-mer frequency, TF over GST control) with ELF1; 1.47 fold enrichment (6-mer frequency, TF over GST control) with EHF. Also, the binding signal with SPI1 is 1.25 fold enrichment (6-mer frequency, TF over GST control); in the test with SPIB, 1.39 fold enrichment (6-mer frequency, TF over GST control); in the test with ELK3 it was 1.43 fold enrichment (6-mer frequency, TF over GST control); in the test with FEV it was 1.67 fold enrichment (6-mer frequency, TF over GST control); with ETV5, 1.43 fold enrichment (6-mer frequency, TF over GST control); with SPIC, 1.26 fold enrichment (6-mer frequency, TF over GST control). The binding signal with ELF4 was 1.2 fold enrichment (6-mer frequency, TF over GST control); with ELK4 it was 1.01 fold enrichment (6-mer frequency, TF over GST control); with ETV2, 1.35 fold enrichment (6-mer frequency, TF over GST control); with ELF3, 1.42 fold enrichment (6-mer frequency, TF over GST control); with ETV1, 1.35 fold enrichment (6-mer frequency, TF over GST control).
